The record followed here is PubChem BioAssay AID588397 (National Center for Advancing Translational Sciences (NCATS), 2011).

Out of some 1,300 compounds screened, about 1,000 (77%) were called active. Roughly 7% stayed inconclusive and do not appear here. So high a share suggests a set chosen from earlier hits. Some of the results follow. Unmarked numbers belong to inactive results. Calls follow the shape of the dose curve; as a rule, active = well fitted inhibition curve with a large enough effect; inconclusive = small, poorly fitted or top-dose-only effect; inactive = no such curve, though single readings can be large or run the other way.
% is scaled to controls: 0 for no effect and ±100 for the full control effect; potency is read from the fitted curve at half-maximal effect.

The assay is described as follows: qHTS of small molecules that selectively kill Giardia lamblia: Hit Validation.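 Also: viability measured as ATP content by luminescence so killing lowers signal; nearly all actives have a fitted effect of over 65% in size.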 To be noted: Giardia lamblia trophozoite viability, dose-response; series mostly up to 38.3 µM; activity change, negative = killing: at the top concentration. The text has this:
Giardia lamblia is a human pathogen afflicting impoverished nations, and the most common cause of outbreaks of diarrhea in the United States. Giardia has been classified by the CDC as a category B bioterrorism organism. The favored anti giardiasis drugs in the US are metronidazole or tinidazole, compounds that have undesirable side effects. Moreover, increasing resistance to drug regimes and recurrence are a concern. It is thus clear that alternative drug treatments are needed.
In a collaboration between the University of Maryland, College Park and the NIH Chemical Genomics Center, a bioluminescence Giardia viability assay based on the trophozoites' ATP content was developed. This assay is suitable for high throughput screening, and miniaturized the assay for compound screening in 1536-well plates. The goal of the project is to screen the Molecular Libraries Small Molecule Repository (MLSMR) for compounds that selectively kill Giardia trophozoites.
NIH Chemical Genomics Center [NCGC]
NIH Molecular Libraries Probe Centers Network [MLPCN]
Assay Submitter (PI): Osnat Herzberg, University of Maryland, College Park, MD.
1. Dispense 2 ul/well media
2. Dispense 23 nl/well compounds
3. Dispense 4 ul/well Giardia trophozoites at a concentration of 100 cells/well
4. Incubate 48 hrs at 37 deg C anaerobically
5. Dispense 4 ul/well ATPLite 1-Step Luminescence assay kit
6. Incubate 15-30 min at room temperature
7. Read luminescence signal on ViewLux plate reader
For orientation: Quantitative high-throughput screening tests each substance at several concentrations.
In the case of `O=S(=O)(c1ccccc1)N1CCN(S(=O)(=O)c2ccccc2)CC1`, the “activity change, negative = killing” value is 7.64%. Consider `Cc1c(NC(=O)c2cc(-c3ccc(Cl)c(Cl)c3)on2)c(=O)n(-c2ccccc2)n1C`, for which the “activity change, negative = killing” value is -4.32%.

As for `O=C(Nc1ccccc1N1CCOCC1)c1ccc([N+](=O)[O-])o1`, the Potency was 1300 nM (active). As to `CC(C)C(=O)N1CCN(c2ccccc2NC(=O)c2ccc([N+](=O)[O-])o2)CC1`, the Potency was 1160 nM (active).

Consider `Cc1ccc(-c2nc(-c3ccccc3)no2)c(Cl)c1`, for which the Potency is 1630 nM (active). The same measure, in the same setting: as for `Nc1ccc[n+](CC(=O)c2ccc(F)cc2)c1`, the figure is 2310 nM (active); as for `O=C(Nc1cccc2ccccc12)c1ccc([N+](=O)[O-])s1`, 2050 nM (active); as for `Cc1cccc(NC(=O)c2ccc([N+](=O)[O-])s2)c1C`, 3260 nM (active). The same measure, in the same setting: as for `COc1cc2sc3cc(NCCCN4CCOCC4)ccc3c(=O)c2cc1OC`, the figure is 5160 nM (active). Take `CCN1CCN(c2ccc(NC(=O)c3ccc([N+](=O)[O-])o3)cc2Cl)CC1`: the Potency was 729 nM (active).

With `O=C(Nc1ccccc1N1CCN(C(=O)c2ccccc2)CC1)c1ccc([N+](=O)[O-])o1`, the Potency is 818 nM (active). The same measure, in the same setting: the result for `CN1CCN(c2ccc(NC(=O)c3ccc4c(c3)OCCO4)cc2Cl)CC1` reads 5160 nM (active). For the compound `O=C(COc1cccnc1[N+](=O)[O-])Nc1cccc(S(=O)(=O)N2CCCCC2)c1`, the Potency is 3650 nM (active). As for `Cc1ccc(S(=O)(=O)N2CCN(C(=O)COc3ccc(C)nc3[N+](=O)[O-])CC2)c(C)c1`, the Potency is 4100 nM (active). Same read-out and setting: as for `Cc1ccccc1NC(NC(=O)OCCn1c([N+](=O)[O-])cnc1C)C(Cl)(Cl)Cl` (centres undefined), the figure is 729 nM (active); as for `Cc1ncc([N+](=O)[O-])n1CCOC(=O)NC(Nc1ccc(F)cc1)C(Cl)(Cl)Cl` (centres undefined), 460 nM (active). As to `Cc1ccc(NC(=O)COc2cccnc2[N+](=O)[O-])cc1S(=O)(=O)N1CCCCC1`, the Potency was 4100 nM (active). As for `O=C(COc1cccnc1[N+](=O)[O-])Nc1cc(S(=O)(=O)N2CCCCC2)ccc1Cl`, the Potency is 1450 nM (active).

As to `O=C(O)c1cc(Cl)c(Cl)cc1C(=O)N1CCCC1`, the “activity change, negative = killing” value is -0.809%.

Take `CS(=O)(=O)N1CCN(c2ccccc2NC(=O)c2ccc([N+](=O)[O-])o2)CC1`: the Potency was 1300 nM (active). The same measure, in the same setting: as for `CN1CCN(c2ccc(NC(=O)c3ccc([N+](=O)[O-])o3)cc2Cl)CC1`, the figure is 1300 nM (active); as for `CC(=O)N1CCN(c2ccc(NC(=O)c3ccc([N+](=O)[O-])o3)cc2Cl)CC1`, 1450 nM (active); as for `CCC(=O)N1CCN(c2ccc(Cl)cc2NC(=O)c2ccc([N+](=O)[O-])o2)CC1`, 1160 nM (active). Take `CC(C)C(=O)N1CCN(c2ccc(NC(=O)c3ccc([N+](=O)[O-])o3)cc2Cl)CC1`: the Potency is 1030 nM (active). Same read-out and setting: as for `O=C(Nc1cccc(Cl)c1N1CCOCC1)c1ccc([N+](=O)[O-])o1`, the figure is 1300 nM (active); as for `CCC(=O)N1CCN(c2ccccc2NC(=O)c2ccc([N+](=O)[O-])o2)CC1`, 818 nM (active); as for `COc1ccc(CN(C(=O)CSc2nnc(-c3ccc(OC)c(OC)c3)o2)c2ccc(F)cc2)cc1`, 3650 nM (active). Take `CCN1C[C@@H]2[C@@H]3C(=O)N(Cc4ccccc4)C(=O)[C@@H]3[C@](C)(C1=O)N2C(=O)c1ccccc1`: the “activity change, negative = killing” value was -13.9%. For the compound `Cc1ccc(OCC(=O)Nc2cc(S(=O)(=O)N3CCOCC3)ccc2Cl)c([N+](=O)[O-])n1`, the Potency was 4100 nM (active). Regarding `Cc1ccc(CN=c2c([N+](=O)[O-])nn(-c3ccc4c(c3)OCCO4)n2O)cc1`, the Potency is 3650 nM (active). As for `N#Cc1nc(-c2ccc(OCc3ccccc3)cc2)oc1N1CCC(C(N)=O)CC1`, the “activity change, negative = killing” value is 1.62%.

For `CCNc1nc(NCC)nc(-n2nc(C)cc2C)n1`, the “activity change, negative = killing” value is -58.2%. In the case of `COc1ccc(S(=O)(=O)N2CCOCC2)cc1NC(=O)COc1cccnc1[N+](=O)[O-]`, the Potency is 5790 nM (active).

Consider `CCC(=O)N1CCN(c2ccc(NC(=O)c3ccc([N+](=O)[O-])o3)cc2Cl)CC1`, for which the Potency was 650 nM (active). For `COc1ccc(CCNC(=O)C23CCC(C)(C(=O)C2=O)C3(C)C)cc1OC` (centres undefined), the “activity change, negative = killing” value was -8.09%. Same read-out and setting: as for `O=C(Nc1ccc(O)c2c(=O)cc(-c3ccccc3Cl)oc12)c1ccc(F)cc1`, the figure is -9.71%. As for `O=[N+]([O-])c1nn(-c2ccc3c(c2)OCCO3)n(O)c1=NCc1ccc(F)cc1`, the Potency is 4600 nM (active). `CCCSc1nc2c(c(=O)n1CC)SC(C)C2` (centres undefined): the “activity change, negative = killing” value was -12.4%.

As to `COc1ccc(-n2nc([N+](=O)[O-])c(=NCc3ccc4c(c3)OCO4)n2O)cc1`, the Potency was 14500 nM (active). As for `COc1cc2nc(CN(C)Cc3ccc(C(C)(C)C)cc3)[nH]c(=O)c2cc1OC`, the Potency was 5160 nM (active). On the same count and under the same terms, as for `Cc1ncc([N+](=O)[O-])n1CCOC(=O)c1ccccc1`, the figure is 1030 nM (active); as for `Cc1ncc([N+](=O)[O-])n1CCOC(=O)c1ccc(Br)cc1`, 1160 nM (active); as for `Cc1ncc([N+](=O)[O-])n1CCOC(=O)C12CC3CC(CC(C3)C1)C2`, 1300 nM (active). As to `CCOC(=O)c1c(C)[nH]c(C)c1S(=O)(=O)N1CCN(c2ccc([N+](=O)[O-])cc2)CC1`, the Potency is 7290 nM (active). Consider `Cc1oc2c(c1C(=O)N1CCOCC1)C(=O)c1ccccc1C2=O`, for which the Potency was 3260 nM (active). Same read-out and setting: the result for `Cc1oc2c(c1C(=O)N1CCC(C)CC1)C(=O)c1ccccc1C2=O` reads 3650 nM (active). The same measure, in the same setting: the result for `CCOC(=O)C1CCN(C(=O)c2c(C)oc3c2C(=O)c2ccccc2C3=O)CC1` reads 2050 nM (active); that for `O=[N+]([O-])c1ccc(/C=[N+](\[O-])CCO)o1`, 1160 nM (active); that for `O=[N+]([O-])c1ccc(/C=[N+](\[O-])[C@@H]2CCCC[C@@H]2/[N+]([O-])=C/c2ccc([N+](=O)[O-])o2)o1`, 650 nM (active). On the same count and under the same terms, the result for `Cc1ccn(-c2ccc(NC(=O)c3cccs3)cc2)n1` reads 16300 nM (active). As for `CC(C)N1CCc2c(sc(NC(=O)c3cc4cc([N+](=O)[O-])ccc4s3)c2C(N)=O)C1`, the Potency is 2590 nM (active). On the same count and under the same terms, the result for `Cn1cc([N+](=O)[O-])c(C(=O)Nc2sc3c(c2C#N)CCC3)n1` reads 2310 nM (active); that for `NC(=O)c1ccsc1NC(=O)c1ccc([N+](=O)[O-])o1`, 1300 nM (active). Same read-out and setting: the result for `N#Cc1c(NC(=O)c2ccc([N+](=O)[O-])o2)sc2c1CCC2` reads 365 nM (active).
